PubChem BioAssay (NCI)
This is part of a sample that, as a whole, favours compounds with a hit. Of some 83,000 tested, about 20% had one in any assay.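 Compound tested at a single concentration for 48 hours in 96-well plates; a percent growth value below 10 was scored as active.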 Unmarked numbers belong to inactive results. Activity calls are given as the source filed them.

These molecules were tested on COLO 205 colon (assay: NCI-60 one-dose screen, 48 h (100 = growth as untreated, 0 = no growth, -100 = all killed)). Details: 10 µM unless noted.

Q: With `Cc1cccc(C)c1NC(=O)CSC(=S)N1CCCCC1` as the molecule, how does the growth read?
A: 109%

Q: For `O=C(/C=C/c1cccc(O)c1)c1ccccc1O`, which growth is on record?
A: 104%

Q: How did the growth turn out when `O=C(NO)c1ccc(Cn2c(=O)n(CCc3ccc(O)cc3)c(=O)c3ccccc32)cc1` was run?
A: 19.6%

Q: `COc1ccc(O)c(-c2cc(-c3ccc(Cl)cc3)c(C#N)c(=O)[nH]2)c1` was tested. Which growth did it give?
A: 95.2%

Q: Which growth does the source give for `CCC(=O)c1c(C)[nH]c(C)c1C` here?
A: 89.4%

Q: `COc1cc(-c2cc3ncccc3c3nc(OCCN(C)C)c4cccnc4c23)cc(OC)c1OC` was tested. Which growth did it give?
A: 3.65% (active)

Q: `CC(C)/C=C/CC[C@](C)(O)[C@H]1CC[C@]2(C)[C@@H]1CC[C@@H]1[C@@]3(C)C/C(=C/c4cccc(C(F)(F)F)c4)C(=O)C(C)(C)[C@@H]3CC[C@]12C` was tested. Which growth did it give?
A: 113%

Q: `O=C(NCN1C(=O)c2cccc3cccc(c23)C1=O)N1CCC(Cc2ccccc2)CC1` was tested. Which growth did it give?
A: 97.5%

Q: `COc1cnc2c(c1)C(=O)c1c-2n(CCCNCCN2CCOCC2)c(=O)c2cc([N+](=O)[O-])ccc12` was tested. Which growth did it give?
A: -2.78% (active)

Q: How did the growth turn out when `CCCCCCCC(=O)SCC/C=C/[C@@H]1CC(=O)NCc2cccc(n2)CN(Cc2ccc3ccccc3c2)CC(=O)N[C@@H](C(C)C)C(=O)O1` was run?
A: 33.7%

Q: With `Fc1ccc2nc(-c3cc(-c4ccc5c(c4)OCO5)n[nH]3)[nH]c2c1` as the molecule, how does the growth read?
A: 84.7%

Q: `Cn1cc(-c2nc(-c3cn(C)c4ncccc34)cs2)c2cc(F)ccc21` was tested. Which growth did it give?
A: 31.3%

Q: How did the growth turn out when `NCCn1cc(-c2nc(-c3c[nH]c4ncccc34)cs2)c2ccccc21` was run?
A: 96.7%

Q: `COc1ccc(-c2cc(-c3c(C)oc4cc5occc5c(OC)c4c3=O)nc(N)c2C#N)cc1OC` was tested. Which growth did it give?
A: 68.1%

Q: `CN(C)c1ccc(N)c2ccccc12` was tested. Which growth did it give?
A: 19.6%

Q: For `O=C1Nc2ccccc2/C1=C/c1cn(CCCn2c3ccccc3c(=O)c3ccccc32)c2ccccc12`, which growth is on record?
A: 88.6%

Q: Which growth does the source give for `C=C(C)[C@@H]1CC[C@]2(C=NCCCNCCCCNCCCN)CC[C@]3(C)[C@H](CC[C@@H]4[C@@]5(C)CCCNC(C)(C)[C@@H]5CC[C@]43C)[C@@H]12` here?
A: 79.1%

Q: How did the growth turn out when `CCCCn1c(-c2ccc(O)cc2)cn2c3c(=O)[nH]c(=O)n(C)c3nc12` was run?
A: 89.9%

Q: How did the growth turn out when `Cc1nn(-c2ccc(Br)cc2)c2nc3[nH]c(=O)[nH]c(=O)c3nc12` was run?
A: 115%

Q: With `Cc1cc2nc3c4cc(N)ccc4n(CCN(C)C)c3nc2cc1C` as the molecule, how does the growth read?
A: -18.5% (active)

Q: Which growth does the source give for `COc1ccc(-c2nc3c(c(C)nn3-c3ccc(F)cc3)c(=O)[nH]2)cc1` here?
A: 74%
